Data reported in PubChem BioAssay (Tox21).
Inconclusive results are not listed. The source made the active and inactive calls. Unless noted, calls follow the shape of the full dose curve.

Legend:
[1] = Nuclear factor erythroid 2-related factor 2/antioxidant responsive element (Nrf2/ARE) small molecule agonists: qHTS cell viability counter screen in human keratinocytes (AID 1919968; active = well fitted curve in the direction sought with a large enough effect in the repeat runs; an effect the other way counts as inactive or inconclusive; also: nearly all actives have a fitted effect of over 55% in size; also: potency is read from the fitted curve at half-maximal effect)
Summary of the method: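 KeratinoSens HaCaT cells, 1,500/well, preincubated 5 h, then exposed to compounds in DMSO for 23 h at 37 C/5% CO2. Viability read as CellTiter-Fluor fluorescence after 1 h, in the same wells as the ARE-luciferase read.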

[2] = Nuclear factor erythroid 2-related factor 2/antioxidant responsive element (Nrf2/ARE) small molecule agonists: luciferase reporter gene qHTS assay in human keratinocytes (AID 1919969); also: nearly all actives have a fitted effect of over 35% in size
[3] = biological target: Gonadotropin-releasing hormone receptor (Homo sapiens) (UniProt P30968); assay: Human gonadotropin-releasing hormone receptor (GnRHR) small molecule agonists, calcium flux assay in GnRHR-HEK293 cells (AID 1920063); also: nearly all actives have a fitted effect of over 35% in size
Summary of the method: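 HEK293 cells stably expressing human GnRHR were dye-loaded for 1 h at 37 C. Compound was added in agonist mode and fluorescence (Ex/Em 480/540) recorded kinetically for 3 min. Fifteen concentrations, triplicates.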

[4] = biological target: KiSS-1 receptor (Homo sapiens) (UniProt Q969F8); assay: Human kisspeptin (KISS1R) small molecule agonists, calcium flux assay in KISS1R-HEK293 cells (AID 1920064; active = well fitted curve in the direction sought with a large enough effect in the repeat runs; an effect the other way counts as inactive or inconclusive)
Summary of the method: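 HEK293 cells stably expressing human KISS1R were loaded with calcium dye for 1 h at 37 C, then given compound; fluorescence (Ex/Em 480/540) was read kinetically for 3 min. Fifteen concentrations, triplicate.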

[5] = G protein-coupled receptor (GPCR) small molecule agonists, calcium flux assay: HEK293 wild type cell line counter screen (AID 1920065)
Summary of the method: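 Wild-type HEK293 cells plated 18 h, loaded with calcium dye 1 h at 37 C, then compounds added in agonist mode (ATP as positive control). Kinetic fluorescence Ex/Em 480/540 recorded 3 min at 1 sec intervals; 15 concentrations, triplicate.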

[6] = p53 small molecule agonists, cell-based qHTS assay with human liver microsomes (AID 1963577);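 also: p53 response element beta-lactamase reporter cells with liver microsomes plus NADPH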
Summary of the method: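 In this qHTS, p53 response-element beta-lactamase cells receive test compound together with a microsome/NADPH activating system (0.5 mg/mL final each) and are incubated 16 h at 37 C before LiveBLAzer fluorescence detection.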

[7] = p53 small molecule agonists, cell-based qHTS assay with rat liver microsomes (AID 1963578)
Summary of the method: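 Agonist mode in p53RE-bla reporter cells, with compounds co-incubated 16 h at 37 C alongside 0.5 mg/mL rat liver microsomes and 0.5 mg/mL NADPH (final), followed by a 2 h LiveBLAzer detection step.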

[8] = p53 small molecule agonists, cell-based qHTS assay with human liver microsomes: qHTS cell viability counter screen (AID 1963579); also: nearly all actives have a fitted effect of over 45% in size
Summary of the method: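 Metabolically activated exposure: compounds, human liver microsomes and NADPH (0.5 mg/mL final apiece) were added to p53RE-bla cells seeded 5 h earlier, left 16 h at 37 C, and then assessed for viability by CellTiter-Glo luminescence.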

[9] = p53 small molecule agonists, cell-based qHTS assay with rat liver microsomes: qHTS cell viability counter screen (AID 1963580); also: nearly all actives have a fitted effect of over 45% in size
Summary of the method: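 Viability is assessed in parallel with the p53 reporter read: HCT-116 p53RE-bla cells receive compounds plus rat microsomes and NADPH (0.5 mg/mL final apiece), incubate 16 h at 37 C, and then CellTiter-Glo luminescence is recorded.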

[10] = p53 small molecule agonists, cell-based qHTS assay: qHTS cell viability counter screen (AID 1963581); also: nearly all actives have a fitted effect of over 45% in size
Summary of the method: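 p53RE-bla HCT-116 cells, compounds added 5 h after plating and incubated 16 h at 37 C. Cytotoxicity measured in the same wells as intracellular ATP by CellTiter-Glo luminescence after 30 min at room temperature.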

[11] = p53 small molecule agonists, cell-based qHTS assay (AID 1963582; active = well fitted activation curve with a large enough effect in the signal ratio in the repeat runs, not every such curve was filed as active; the % refers to the signal ratio; also: potency is read from the fitted curve at half-maximal effect)
Summary of the method: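 p53RE-bla reporter cells, compounds added in DMSO after 5 h plating, incubated 16 h at 37 C. Beta-lactamase read via 2 h room-temperature LiveBLAzer B/G FRET substrate, fluorescence intensity.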

[12] = cAMP Responsive Elements (CRE) small molecule agonists, cell-based qHTS assay (AID 1963590)
Summary of the method: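 CRE-bla HEK 293T cells, 2,000/well in DMEM with 10% dialyzed FBS and 25 mM HEPES, pre-incubated 18 h at 37 C, then exposed to compound 3 h at 37 C. Beta-lactamase reporter read with LiveBLAzer B/G FRET substrate after 2 h at room temperature.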

[13] = cAMP Responsive Elements (CRE) small molecule antagonists, cell-based qHTS assay (AID 1963591; active = well fitted inhibition curve with a large enough effect in the signal ratio in the repeat runs, not every such curve was filed as active; the % refers to the signal ratio)
Summary of the method: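 CRE-bla HEK293T cells plated 18 h, then given compound plus NKH477 at 0.25 uM final for 3 h at 37C. Beta-lactamase reporter read with LiveBLAzer B/G FRET substrate after 2 h at room temperature.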

[14] = biological target: Beta-2 adrenergic receptor (Homo sapiens) (UniProt P07550); assay: Adrenergic beta2 receptor (ADRB2) small molecule antagonists, cell-based qHTS assay (AID 1963592); also: series mostly up to about 92 µM; nearly all actives have a fitted effect of over 50% in size
Summary of the method: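 Cells (CHO, stable ADRB2 overexpression) incubated 18-20hr at 37C; compounds added from DMSO; agonist mix (1nM isoproterenol, 100uM IBMX, 25uM Ro-20-1724) added; 0.5hr RT; d2-cAMP and anti-cAMP-cryptate added; 1hr RT; 665/615 nm read.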

[15] = biological target: D(2) dopamine receptor (Homo sapiens) (UniProt P14416); assay: Dopamine D2 receptor (DRD2) small molecule agonists, cell-based qHTS assay (AID 1963594); also: nearly all actives have a fitted effect of over 35% in size
Summary of the method: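 HEK293 cells stably expressing human DRD2, pre-treated with PDE inhibitor Ro20-1724 (0.1 mM final) and compound 10 min at room temperature, then stimulated with NKH477 (200nM […]) for 30 min. cAMP read by HTRF (665/620 nm).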

[16] = biological target: 5-hydroxytryptamine receptor 2A (Homo sapiens) (UniProt P28223); assay: 5-hydroxytryptamine receptor 2A (HTR2A) small molecule agonists, cell-based qHTS assay (AID 1963587); also: nearly all actives have a fitted effect of over 30% in size
Summary of the method: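 CHO cells stably expressing human HTR2A, plated 18 h, loaded with calcium dye 1 h at 37 C. Agonist mode: compounds added and intracellular calcium fluorescence recorded kinetically for 2 min at 1 sec intervals.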

[17] = biological target: Muscarinic acetylcholine receptor M1 (Homo sapiens) (UniProt P11229); assay: Cholinergic receptor muscarinic 1 (CHRM1) small molecule antagonists, cell-based qHTS assay (AID 1963588); also: nearly all actives have a fitted effect of over 40% in size
Summary of the method: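 CHRM1-CHO calcium-flux assay, antagonist mode. Cells were seeded 18 h, dye-loaded 1 h at 37 C and given compound for 5 min at RT, then acetylcholine was added at 50nM. FDSS fluorescence was read 3 min; 15 concentrations, three runs.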

[18] = biological target: Muscarinic acetylcholine receptor M1 (Homo sapiens) (UniProt P11229); assay: Cholinergic receptor muscarinic 1 (CHRM1) small molecule agonists, cell-based qHTS assay (AID 1963589); also: nearly all actives have a fitted effect of over 35% in size
Summary of the method: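 CHO cells stably expressing human CHRM1 were loaded with calcium dye for 1 h at 37 C, then compound was added in agonist mode. Intracellular calcium fluorescence was followed kinetically at 1 s intervals. Fifteen concentrations were tested in three independent runs.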

[19] = biological target: D(2) dopamine receptor (Homo sapiens) (UniProt P14416); assay: Dopamine D2 receptor (DRD2) small molecule antagonists, cell-based qHTS assay (AID 1963595; active = well fitted inhibition curve with a large enough effect in the signal ratio in the repeat runs, with a control signal flat; the % refers to the signal ratio)
Summary of the method: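 Human DRD2 antagonist qHTS measuring cAMP by HTRF. The cells are exposed to compound for 10 min, then to NKH477 (200 nM) and quinpirole (12 nM) for 30 min at RT, with Ro20-1724 (0.1 mM) present throughout.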
% is scaled to controls: 0 for no effect and ±100 for the full control effect.

5-hydroxytryptamine receptor 2A (Homo sapiens), sequence (P28223 whole entry, looked up): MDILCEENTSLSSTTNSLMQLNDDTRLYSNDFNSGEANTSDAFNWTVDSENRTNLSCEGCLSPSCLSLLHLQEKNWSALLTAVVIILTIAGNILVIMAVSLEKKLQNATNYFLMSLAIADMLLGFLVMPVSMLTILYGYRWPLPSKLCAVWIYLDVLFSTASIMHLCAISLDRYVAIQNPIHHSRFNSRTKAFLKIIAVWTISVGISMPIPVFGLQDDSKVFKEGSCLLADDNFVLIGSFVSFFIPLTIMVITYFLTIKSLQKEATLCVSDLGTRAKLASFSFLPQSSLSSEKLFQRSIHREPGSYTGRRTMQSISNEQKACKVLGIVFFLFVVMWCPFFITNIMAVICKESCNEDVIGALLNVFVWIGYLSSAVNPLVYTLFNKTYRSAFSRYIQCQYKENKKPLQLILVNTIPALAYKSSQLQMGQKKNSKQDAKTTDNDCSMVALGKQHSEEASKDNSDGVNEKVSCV
D(2) dopamine receptor (Homo sapiens), sequence (P14416 whole entry, looked up): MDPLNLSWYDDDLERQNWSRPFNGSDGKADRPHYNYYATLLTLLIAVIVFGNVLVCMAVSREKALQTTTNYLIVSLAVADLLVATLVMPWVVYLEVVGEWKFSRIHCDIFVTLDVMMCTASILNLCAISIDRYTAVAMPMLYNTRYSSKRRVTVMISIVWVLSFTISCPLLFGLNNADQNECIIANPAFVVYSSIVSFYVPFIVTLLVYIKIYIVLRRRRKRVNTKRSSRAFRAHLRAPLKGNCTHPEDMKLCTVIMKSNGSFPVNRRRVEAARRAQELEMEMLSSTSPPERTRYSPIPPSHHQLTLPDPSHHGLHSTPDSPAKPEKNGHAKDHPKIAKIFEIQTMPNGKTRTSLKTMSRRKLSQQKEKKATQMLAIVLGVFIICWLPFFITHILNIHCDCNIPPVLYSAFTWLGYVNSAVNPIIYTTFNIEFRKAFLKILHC
Muscarinic acetylcholine receptor M1 (Homo sapiens), sequence (P11229 whole entry, looked up): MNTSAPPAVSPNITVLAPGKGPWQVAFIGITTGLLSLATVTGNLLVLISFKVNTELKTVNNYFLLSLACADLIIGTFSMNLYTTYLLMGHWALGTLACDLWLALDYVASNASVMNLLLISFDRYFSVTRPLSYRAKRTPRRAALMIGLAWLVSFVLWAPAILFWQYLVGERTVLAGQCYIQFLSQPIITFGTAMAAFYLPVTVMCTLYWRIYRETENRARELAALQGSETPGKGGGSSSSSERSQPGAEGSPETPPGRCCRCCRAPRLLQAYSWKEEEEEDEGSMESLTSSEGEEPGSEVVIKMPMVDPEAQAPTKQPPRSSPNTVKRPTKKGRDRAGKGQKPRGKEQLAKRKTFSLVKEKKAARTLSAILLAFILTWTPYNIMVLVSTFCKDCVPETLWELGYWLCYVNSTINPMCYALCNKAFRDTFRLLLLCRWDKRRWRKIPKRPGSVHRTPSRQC
Beta-2 adrenergic receptor (Homo sapiens), sequence (P07550 whole entry, looked up): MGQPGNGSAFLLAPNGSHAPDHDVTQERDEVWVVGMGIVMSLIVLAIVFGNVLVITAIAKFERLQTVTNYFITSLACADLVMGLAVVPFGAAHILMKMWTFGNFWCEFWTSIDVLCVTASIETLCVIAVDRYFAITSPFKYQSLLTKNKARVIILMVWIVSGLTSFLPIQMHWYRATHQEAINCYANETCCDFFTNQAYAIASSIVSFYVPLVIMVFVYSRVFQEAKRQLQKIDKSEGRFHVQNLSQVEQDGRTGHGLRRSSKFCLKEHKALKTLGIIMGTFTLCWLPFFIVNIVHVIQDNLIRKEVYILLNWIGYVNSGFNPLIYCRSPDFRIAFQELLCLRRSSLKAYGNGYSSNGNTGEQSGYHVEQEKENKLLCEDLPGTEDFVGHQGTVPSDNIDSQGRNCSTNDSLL
Gonadotropin-releasing hormone receptor (Homo sapiens), sequence (P30968 whole entry, looked up): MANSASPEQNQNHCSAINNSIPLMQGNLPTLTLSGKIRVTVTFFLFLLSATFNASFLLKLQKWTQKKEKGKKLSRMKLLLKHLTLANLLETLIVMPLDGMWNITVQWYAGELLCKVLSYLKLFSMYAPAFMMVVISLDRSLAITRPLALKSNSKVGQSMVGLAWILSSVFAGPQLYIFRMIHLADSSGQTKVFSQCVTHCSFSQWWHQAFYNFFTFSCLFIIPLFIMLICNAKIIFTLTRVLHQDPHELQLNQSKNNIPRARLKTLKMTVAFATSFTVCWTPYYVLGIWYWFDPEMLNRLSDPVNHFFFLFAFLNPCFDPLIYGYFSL
KiSS-1 receptor (Homo sapiens), sequence (Q969F8 whole entry, looked up): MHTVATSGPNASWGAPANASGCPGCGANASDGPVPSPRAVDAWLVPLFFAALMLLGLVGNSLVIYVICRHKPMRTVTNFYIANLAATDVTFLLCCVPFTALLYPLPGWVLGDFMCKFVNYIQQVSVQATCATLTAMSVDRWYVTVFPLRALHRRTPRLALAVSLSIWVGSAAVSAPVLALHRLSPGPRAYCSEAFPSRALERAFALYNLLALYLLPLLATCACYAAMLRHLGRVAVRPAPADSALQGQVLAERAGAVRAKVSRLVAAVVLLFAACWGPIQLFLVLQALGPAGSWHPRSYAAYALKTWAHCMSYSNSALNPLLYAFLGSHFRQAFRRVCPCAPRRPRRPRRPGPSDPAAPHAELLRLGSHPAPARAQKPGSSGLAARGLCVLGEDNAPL

Brc1ccccc1
inactive: Potency [1] | Potency [2] | Potency [3] | Potency [4] | Potency [5] | Potency [6] | Potency [7] | Potency [8] | Potency [9] | Potency [10] | Potency [11] | Potency [12] | Potency [13] | Potency [14] | Potency [15]

c1ccc2c(c1)CCNC2
inactive: Potency [1] | Potency [2] | Potency [3] | Potency [4] | Potency [5] | Potency [6] | Potency [7] | Potency [8] | Potency [9] | Potency [10] | Potency [11] | Potency [16] | Potency [17] | Potency [18] | Potency [12] | Potency [13] | Potency [14] | Potency [19]

Clc1cc2c(cc1Cl)Oc1cc(Cl)c(Cl)cc1O2
inactive: activity change, negative = cytotoxicity [1] 5.41% [at 0.349 µM] | activity, positive = activation [2] 4.08% [at 0.349 µM] | activity change [3] 1.13% [at 0.217 µM, stronger effect = higher value] | activation [4] -3.37% [at 0.29 µM] | activation [5] 0.634% [at 0.217 µM] | activation [6] 0.165% [at 0.249 µM] | activation [7] -1.51% [at 0.249 µM] | activity change, negative = cytotoxicity [8] -6.87% [at 0.249 µM] | activity change, negative = cytotoxicity [9] 0.149% [at 0.249 µM] | activity change, negative = cytotoxicity [10] 1.19% [at 0.249 µM] | activation [11] 1.03% [at 0.249 µM] | activation [12] 0.0128% [at 0.349 µM] | activity change, negative = inhibition [13] -0.651% [at 0.349 µM] | activation [15] 0.882% [at 0.349 µM]

C=C(Cl)Cl
inactive: Potency [1] | Potency [2] | Potency [3] | Potency [4] | Potency [5] | Potency [6] | Potency [7] | Potency [8] | Potency [9] | Potency [10] | Potency [11] | Potency [13] | Potency [14] | Potency [15] | Potency [19]

CCN(CC)C(=O)N[C@@H]1C=C2c3cccc4[nH]cc(c34)C[C@@H]2N(C)C1
inactive: Potency [1] | Potency [2] | Potency [3] | Potency [4] | Potency [5] | Potency [6] | Potency [7] | Potency [8] | Potency [9] | Potency [10] | Potency [11] | Potency [12] | Potency [19]

COc1cc(C=O)cc2c1[C@H](COC(N)=O)[C@]1(OC(C)=O)ON2C[C@H]2[C@@H]1N2C(C)=O
inactive: Potency [2] | Potency [3] | Potency [4] | Potency [5] | Potency [6] | Potency [7] | Potency [8] | Potency [9] | Potency [10] | Potency [16] | Potency [17] | Potency [18] | Potency [12] | Potency [14] | Potency [15] | Potency [19]
active: Potency [1] 9.69 µM | Potency [11] 3.63 µM

CCOC(=O)C1(c2ccccc2)CCN(CCc2ccc(N)cc2)CC1
inactive: Potency [1] | Potency [2] | Potency [3] | Potency [4] | Potency [5] | Potency [6] | Potency [7] | Potency [8] | Potency [9] | Potency [10] | Potency [11] | Potency [16] | Potency [18] | Potency [12] | Potency [13] | Potency [14] | Potency [19]

Oc1cccc(Cl)c1Cl
inactive: Potency [1] | Potency [2] | Potency [3] | Potency [4] | Potency [5] | Potency [6] | Potency [7] | Potency [8] | Potency [9] | Potency [10] | Potency [11] | Potency [16] | Potency [17] | Potency [18] | Potency [12] | Potency [14] | Potency [15] | Potency [19]
